Molecules are shown by their SMILES. A number with no mark means an inactive call. Records with an inconclusive call do not appear. Activity calls are given as the source filed them. The call rests on the fitted dose curve; in most records, active means well fitted curve in the direction sought with a large enough effect; inconclusive means small, poorly fitted or top-dose-only effect, or another doubt; inactive means no such curve, though single readings can be large; an effect the other way counts as inactive or inconclusive.

Results on 41 molecules are retold here after PubChem BioAssay (NCATS).

Assay [1] deals with Glutathione peroxidase 1 (Homo sapiens) (UniProt P07203). Put plainly: Primary qHTS Assay for Inhibitors of Recombinant Selenoprotein Glutathione Peroxidase 1 (GPX1) (AID 1845191). Further: nearly all actives have a fitted effect of over 65% in size. The method in brief:
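GR-coupled readout: NADPH consumption tracked by fluorescence, ex 340/em 450 nm, at t=0 and after 15 min at RT. Final mix 10 nM GPX1, 1 mM GSH, 0.5 mM CHP, 0.5 mM NADPH, 100 nM GR, 0.01% BSA, following 30 min enzyme–compound preincubation.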

A short description of assay [2]: HepG2 viability counterscreen (readout 2: ATP content) against the NCATS DSHEA and TCM libraries (AID 1794840).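 Further: HepG2 cells exposed to substances for about 24 h; 0% is about no effect.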 The method in brief:
(§1)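 1,000 HepG2 cells/well, 4 h attach; compounds ~24 h, 37C/5% CO2. Readout 1: GF-AFC 25 uM final, 30 min, fluorescence 380/510 nm. Readout 2: CellTiter-Glo, 30 min RT, luminescence.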

Assay [3] is described as follows: HepG2 viability counterscreen (readout 1: protease activity) against the NCATS DSHEA and TCM libraries (AID 1794841).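 Further: cells exposed to compounds for about 24 h before the protease read; 0% is about no effect.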 A digest of the protocol:
as §1

The target in assay [4] is Phospholipid hydroperoxide glutathione peroxidase GPX4 (Homo sapiens) (UniProt P36969). Put plainly: Primary qHTS Assay for Inhibitors of Recombinant Selenoprotein Glutathione Peroxidase 4 (GPX4) (AID 1845192). Further: nearly all actives have a fitted effect of over 65% in size. Further: potency means the concentration at half of the fitted maximal effect. The method in brief: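 Steps: GPX4 plus compound, 30 min RT; add GR/GSH/NADPH master mix; start with cumene hydroperoxide; read 340/450 nm fluorescence at 0 and 15 min. Finals were 200 nM GPX4, 1 mM GSH, 0.5 mM CHP, 0.5 mM NADPH, 100 nM GR.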

Assay [5] has as its target Cytochrome P450 3A4 (Homo sapiens) (UniProt P08684). Put plainly: qHTS for inhibitors of CYP3A4 against the NCATS DSHEA and TCM libraries (AID 1919971).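 Further: on the % scale 0 is the no-effect control and ±100 the full control effect; inhibition lowers luminescence from luciferin made by CYP3A4.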 The method in brief: (§2)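 Concentration-response screening with isoform-matched pro-luciferin substrates. The CYP reaction was initiated by NADPH regenerating solution and ran 30-45 min in darkness at room temperature.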

Assay [6] has as its target Cytochrome P450 2D6 (Homo sapiens) (UniProt P10635). The assay can be described thus: qHTS for inhibitors of CYP2D6 against the NCATS DSHEA and TCM libraries (AID 1919972). Further: on the % scale 0 is the no-effect control and ±100 the full control effect. A digest of the protocol: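 CYP2D6 enzyme with pro-luciferin substrate in manufacturer buffer (typically 100 mM KPO4), preincubated 15 min RT with substances (most at 19.5 nM upward); NADPH regeneration system (1x) started 30–45 min RT reaction; P450-Glo luminescence read after 30 min; quinidine as intraplate control.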

Assay [7] has as its target Cytochrome P450 2C9 (Homo sapiens) (UniProt P11712). Put plainly: qHTS for inhibitors of CYP2C9 against the NCATS DSHEA and TCM libraries (AID 1919973).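 Further: luminogenic pro-luciferin CYP2C9 substrate turned into luciferin with NADPH regeneration; series mostly up to about 34 µM; on the % scale 0 is the no-effect control and ±100 the full control effect.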 A digest of the protocol: as §2
Assay [8] deals with Cytochrome P450 2C19 (Homo sapiens) (UniProt P33261). Put plainly: qHTS for inhibitors of CYP2C19 against the NCATS DSHEA and TCM libraries (AID 1919974).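 Further: luminescence from luciferin released by CYP2C19 oxidation of a pro-luciferin substrate; on the % scale 0 is the no-effect control and ±100 the full control effect.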 The method in brief:
as §2

Assay [9] in a line: KB-3-1 P-gp reporter qHTS against the NCATS DSHEA and TCM libraries (AID 1919975). Further: 0% is about no effect. The method in brief: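 CellTiter-Glo luminescence viability readout; KB-3-1 parental cells, 500/well, attached ~4 h, then compound for ~72 h, 37C, 5% CO2. Bortezomib intraplate control.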
The target of assay [10] is Cytochrome P450 1A2 (Homo sapiens) (UniProt P05177). Put plainly: qHTS for inhibitors of CYPIA2 against the NCATS DSHEA and TCM libraries (AID 1919976).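 Further: light from luciferin formed by CYP1A2 from a pro-luciferin substrate; series mostly up to about 37 µM; on the % scale 0 is the no-effect control and ±100 the full control effect.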 A digest of the protocol: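 Enzyme and pro-luciferin substrate, or substrate alone as no-enzyme background, are pre-incubated with test samples for 15 min at room temperature. NADPH regeneration system (1x final) initiates a 30-45 min dark reaction; luciferase detection reagent follows before luminescence reading.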

Assay [11] in a line: qHTS Counterscreen for compound interference against the NCATS DSHEA and TCM libraries (AID 1919978).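 Further: compounds preincubated with 1 µM D-luciferin or buffer before detection reagent; % of control where 0% means no effect.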 Conditions: firefly luciferase detection reagent interference, luminescence. A digest of the protocol: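 Luminescence counterscreen for detection-kit interference: compounds at 19.5 nM–39.8 uM final, 15 min RT with 1 uM D-luciferin or buffer only; detection reagent added, 30 min RT, then read.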

Assay [12] is described as follows: Dual reporter qHTS for agonist of Pregnane X Receptor (hPXR) against the NCATS DSHEA and TCM libraries: Fluorescence readout (AID 1920058). Further: 0% is about no effect. A digest of the protocol:
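Cells were plated at 2000 per well and allowed to attach for 5 h. Test substances were pinned in and incubated roughly 24 h. CellTiter-Fluor was then added and fluorescence measured after 1 h.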

In assay [13] the target is Nuclear receptor subfamily 1 group I member 2 (Homo sapiens) (UniProt O75469). The assay can be described thus: Dual reporter qHTS for agonist of Pregnane X Receptor (hPXR) against the NCATS DSHEA and TCM libraries: Luminescence readout (AID 1920059). Further: 0% is about no effect. The method in brief: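 hPXR-Luc HepG2 cells, 2000/well in 5% charcoal-stripped FBS medium, attached 5 h, then exposed 24 h at 37C to compounds. Viability by CellTiter-Fluor, then luciferase luminescence with ONE-Glo.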

The nature of assay [14]: Dual reporter qHTS for antagonist of Pregnane X Receptor (hPXR) against the NCATS DSHEA and TCM libraries: Fluorescence Readout (AID 1920061). Further: 0% is about no effect. The method in brief:
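Antagonist mode: rifampicin 2 uM final co-added with compounds to hPXR-LucHepG2 cells for 24 h at 37C. Viability by CellTiter-Fluor, Ex/Em 405/540 nm, 1 h; reporter by ONE-Glo luminescence.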

Phospholipid hydroperoxide glutathione peroxidase GPX4 (Homo sapiens), sequence (P36969 whole entry, looked up): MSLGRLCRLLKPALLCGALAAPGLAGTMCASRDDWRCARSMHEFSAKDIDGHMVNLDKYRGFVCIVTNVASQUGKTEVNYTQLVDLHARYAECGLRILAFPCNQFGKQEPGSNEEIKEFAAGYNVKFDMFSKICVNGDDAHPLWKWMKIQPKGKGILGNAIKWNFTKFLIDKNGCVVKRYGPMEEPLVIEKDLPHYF
Glutathione peroxidase 1 (Homo sapiens), sequence (P07203 whole entry, looked up): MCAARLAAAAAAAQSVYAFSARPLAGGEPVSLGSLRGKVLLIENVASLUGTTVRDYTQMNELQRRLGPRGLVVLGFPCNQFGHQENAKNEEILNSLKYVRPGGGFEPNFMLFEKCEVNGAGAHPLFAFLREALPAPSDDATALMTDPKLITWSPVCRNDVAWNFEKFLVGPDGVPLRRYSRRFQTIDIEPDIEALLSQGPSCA
Nuclear receptor subfamily 1 group I member 2 (Homo sapiens), sequence (O75469 whole entry, looked up): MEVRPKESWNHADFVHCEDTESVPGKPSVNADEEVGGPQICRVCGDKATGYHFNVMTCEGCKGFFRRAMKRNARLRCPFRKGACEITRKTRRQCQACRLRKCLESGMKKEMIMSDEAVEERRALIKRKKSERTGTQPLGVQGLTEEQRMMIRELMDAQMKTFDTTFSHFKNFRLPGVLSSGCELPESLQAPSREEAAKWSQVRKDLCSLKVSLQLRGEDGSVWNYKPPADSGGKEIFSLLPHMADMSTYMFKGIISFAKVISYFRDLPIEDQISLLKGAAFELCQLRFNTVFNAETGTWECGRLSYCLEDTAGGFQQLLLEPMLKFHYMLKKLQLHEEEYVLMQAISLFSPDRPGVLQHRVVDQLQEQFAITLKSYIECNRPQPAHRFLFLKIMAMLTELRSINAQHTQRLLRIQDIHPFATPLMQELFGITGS
Cytochrome P450 1A2 (Homo sapiens), sequence (P05177 whole entry, looked up): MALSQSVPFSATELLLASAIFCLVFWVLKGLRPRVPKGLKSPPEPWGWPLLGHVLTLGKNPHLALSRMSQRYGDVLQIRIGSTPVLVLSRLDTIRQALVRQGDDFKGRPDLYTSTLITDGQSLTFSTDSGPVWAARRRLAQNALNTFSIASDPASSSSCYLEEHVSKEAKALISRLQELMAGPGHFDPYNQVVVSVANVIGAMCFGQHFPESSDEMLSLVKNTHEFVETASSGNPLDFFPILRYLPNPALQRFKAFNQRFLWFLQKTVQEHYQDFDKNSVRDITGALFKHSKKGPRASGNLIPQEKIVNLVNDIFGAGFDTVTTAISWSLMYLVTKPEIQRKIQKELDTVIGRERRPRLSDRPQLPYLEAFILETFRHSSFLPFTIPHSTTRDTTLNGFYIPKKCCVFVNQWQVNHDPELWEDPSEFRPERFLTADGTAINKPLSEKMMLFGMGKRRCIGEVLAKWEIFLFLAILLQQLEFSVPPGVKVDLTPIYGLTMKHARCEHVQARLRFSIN
Cytochrome P450 2D6 (Homo sapiens), sequence (P10635 whole entry, looked up): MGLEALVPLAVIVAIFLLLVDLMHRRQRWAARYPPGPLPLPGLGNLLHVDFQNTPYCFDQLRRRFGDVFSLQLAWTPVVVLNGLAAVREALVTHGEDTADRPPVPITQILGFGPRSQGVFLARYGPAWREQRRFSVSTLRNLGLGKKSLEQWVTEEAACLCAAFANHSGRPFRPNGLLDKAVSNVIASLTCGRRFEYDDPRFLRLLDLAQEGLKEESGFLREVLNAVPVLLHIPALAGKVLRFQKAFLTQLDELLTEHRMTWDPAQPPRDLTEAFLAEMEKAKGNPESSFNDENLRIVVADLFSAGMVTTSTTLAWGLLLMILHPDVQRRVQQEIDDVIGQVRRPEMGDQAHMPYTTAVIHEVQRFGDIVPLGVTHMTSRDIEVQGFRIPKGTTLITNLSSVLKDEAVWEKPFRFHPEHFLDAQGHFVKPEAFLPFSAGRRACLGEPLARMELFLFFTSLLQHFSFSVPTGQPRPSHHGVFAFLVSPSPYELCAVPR
Cytochrome P450 2C9 (Homo sapiens), sequence (P11712 whole entry, looked up): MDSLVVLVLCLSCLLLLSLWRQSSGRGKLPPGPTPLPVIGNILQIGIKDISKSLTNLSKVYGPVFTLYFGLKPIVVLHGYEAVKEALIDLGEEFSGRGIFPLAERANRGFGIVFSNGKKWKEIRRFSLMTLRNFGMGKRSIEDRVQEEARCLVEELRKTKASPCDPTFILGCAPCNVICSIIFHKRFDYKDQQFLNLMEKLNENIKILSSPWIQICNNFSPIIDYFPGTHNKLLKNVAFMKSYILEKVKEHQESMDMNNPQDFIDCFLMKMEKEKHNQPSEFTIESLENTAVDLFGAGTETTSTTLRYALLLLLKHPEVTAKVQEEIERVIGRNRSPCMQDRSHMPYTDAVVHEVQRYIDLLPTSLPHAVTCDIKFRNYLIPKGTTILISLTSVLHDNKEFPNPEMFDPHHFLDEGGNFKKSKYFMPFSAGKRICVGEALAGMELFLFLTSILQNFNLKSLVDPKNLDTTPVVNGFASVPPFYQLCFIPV
Cytochrome P450 2C19 (Homo sapiens), sequence (P33261 whole entry, looked up): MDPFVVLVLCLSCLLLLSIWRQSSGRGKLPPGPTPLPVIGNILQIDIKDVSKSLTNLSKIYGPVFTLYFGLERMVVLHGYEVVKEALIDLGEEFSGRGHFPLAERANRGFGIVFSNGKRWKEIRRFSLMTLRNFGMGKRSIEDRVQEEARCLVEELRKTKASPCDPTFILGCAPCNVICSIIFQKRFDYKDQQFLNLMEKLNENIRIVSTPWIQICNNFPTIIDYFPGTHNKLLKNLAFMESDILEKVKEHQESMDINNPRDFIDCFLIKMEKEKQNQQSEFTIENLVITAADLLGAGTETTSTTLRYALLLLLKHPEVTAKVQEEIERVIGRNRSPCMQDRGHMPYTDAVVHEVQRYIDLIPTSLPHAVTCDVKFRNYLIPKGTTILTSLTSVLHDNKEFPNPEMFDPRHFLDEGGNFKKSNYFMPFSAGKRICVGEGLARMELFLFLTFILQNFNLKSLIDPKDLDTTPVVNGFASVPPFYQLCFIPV
Cytochrome P450 3A4 (Homo sapiens), sequence (P08684 whole entry, looked up, canonical isoform): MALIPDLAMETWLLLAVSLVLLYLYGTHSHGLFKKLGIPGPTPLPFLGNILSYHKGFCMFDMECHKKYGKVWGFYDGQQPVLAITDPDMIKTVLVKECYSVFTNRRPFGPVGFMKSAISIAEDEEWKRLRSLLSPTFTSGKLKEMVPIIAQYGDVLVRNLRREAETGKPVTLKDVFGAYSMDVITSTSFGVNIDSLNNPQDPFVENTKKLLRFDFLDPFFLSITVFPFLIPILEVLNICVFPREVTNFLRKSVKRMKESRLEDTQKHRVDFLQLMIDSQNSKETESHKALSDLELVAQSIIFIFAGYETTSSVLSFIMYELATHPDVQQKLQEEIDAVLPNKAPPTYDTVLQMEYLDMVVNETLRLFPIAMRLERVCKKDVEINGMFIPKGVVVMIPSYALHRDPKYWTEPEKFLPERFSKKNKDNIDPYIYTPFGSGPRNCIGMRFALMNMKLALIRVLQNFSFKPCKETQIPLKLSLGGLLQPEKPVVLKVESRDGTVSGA

As for `C=CCNC1=C2C[C@@H](C)C[C@H](OC)[C@H](O)[C@@H](C)/C=C(\C)[C@H](OC(N)=O)[C@@H](OC)/C=C\C=C(/C)C(=O)NC(=CC1=O)C2=O`, the Potency result in [1] is “inactive”.

Turning to `O=C(O)CC(O)(CC(=O)O)C(=O)O`, the molecule was classed as inactive in assay [2], in assay [3], in assay [5], in assay [6], in [9] and in assay [12]. The molecule was classed as inactive in assay [13] and in assay [14]. Further, the Potency result in assay [1], in assay [4], in assay [7], in assay [8] and in assay [10] was “inactive” each time. Further, the max response in assay [11] was -0.506%.

Consider `NCCCC[C@H](NC(=O)[C@@H]1CCCN1C(=O)[C@@H]1CSSC[C@H](N)C(=O)N[C@@H](Cc2ccccc2)C(=O)N[C@@H](Cc2ccccc2)C(=O)N[C@@H](CCC(N)=O)C(=O)N[C@@H](CC(N)=O)C(=O)N1)C(=O)NCC(N)=O`, for which, in [1], the Potency result is “inactive”.

For `O=C(O)c1cc2ccccc2c(Cc2c(O)c(C(=O)O)cc3ccccc23)c1O`, the Potency entry in assay [1] and in [4] was “inactive” each time.

`CC(C)(S)C(=O)N[C@@H](CS)C(=O)O`: the Potency entry in [1] and in [4] was “inactive” throughout.

Regarding `Cc1ccc(/C(=C\CN2CCCC2)c2cccc(/C=C/C(=O)O)n2)cc1`, the Potency result in assay [1] was “inactive”.

For `CN(C(=O)CO)c1c(I)c(C(=O)NCC(O)CO)c(I)c(C(=O)NCC(O)CO)c1I` (configuration not stated), the Potency entry in assay [1] and in assay [4] was “inactive” each time.

Turning to `Cc1cc(-n2c(=O)[nH]c(=O)n(C)c2=O)ccc1Oc1ccc(S(=O)(=O)C(F)(F)F)cc1`, the Potency result in assay [1] is “inactive”.

Consider `CC1(C)S[C@@H]2[C@H](NC(=O)[C@H](N)c3ccccc3)C(=O)N2[C@H]1C(=O)OCOC(=O)[C@@H]1N2C(=O)C[C@H]2S(=O)(=O)C1(C)C`, for which the Potency entry in [1] was “inactive”.

For the molecule `O=P(O)(O)C(Sc1ccc(Cl)cc1)P(=O)(O)O`, the activity, negative = inhibition in [1] was 3.51% [at 0.4 µM]. For the same molecule, the outcome in [4] is “inactive [at 0.409 µM]”.

Regarding `CCCC(=O)O[C@]1(C(=O)COC(=O)CC)[C@@H](C)C[C@H]2[C@@H]3CCC4=CC(=O)C=C[C@]4(C)[C@@]3(F)[C@@H](O)C[C@@]21C`, the Potency entry in [1] was “inactive”.

Take `N#Cc1ccnc(Nc2cc(C3CCN(C4COC4)CC3)cc(N3CCC(F)(F)C3)n2)c1`: the Potency result in [1] was “inactive”.

On to `CN1CCN(CCCN2c3ccccc3Sc3ccccc32)CC1`, for which the Potency entry in assay [1] and in [4] was “inactive” throughout.

As to `CC(CC(c1ccccc1)c1ccccc1)NC(C)(C)C` (configuration not stated), the Potency entry in [1] and in assay [4] was “inactive” throughout.

For the molecule `CCCCC(=O)O`, the Potency result in assay [1] and in assay [4] was “inactive” each time.

Regarding `O=C(Cn1c(=O)sc2ccc(Cl)cc21)N1CCN(CCO)CC1`, the Potency entry in assay [1] and in assay [4] was “inactive” throughout.

For the molecule `CCCCOC(=O)C(=O)Nc1cccc(-c2nn[nH]n2)c1`, the Potency result in [1] and in [4] was “inactive” throughout.

With `OC(CN1CCCCC1)c1cc(-c2ccccc2)on1` (configuration not stated), the Potency result in assay [1] and in [4] was “inactive” in each case.

In the case of `CC(=O)O[C@H]1CC[C@@]2(C)C(=CC[C@H]3[C@@H]4CC[C@H](C(C)=O)[C@@]4(C)CC[C@@H]32)C1`, the Potency result in [1] and in [4] was “inactive” each time.

Take `COC(=O)Nc1cc(Nc2cc(NC3CC3)c3ncc(C#N)n3n2)c(Cl)c(N2CCN(C)CC2)c1`: the Potency entry in [1] and in assay [4] was “inactive” each time.

Consider `CCC(C)C(C(=O)OCC[N+](C)(CC)CC)c1ccccc1` (configuration not stated), for which the Potency entry in assay [1] and in [4] was “inactive” in each case.

Regarding `Cc1cccc(C)c1N(CCCc1cccnc1)C(=O)C(C)N` (configuration not stated), the Potency result in assay [1] and in assay [4] was “inactive” throughout.

Regarding `O=C1C(c2[nH]c3ccc(S(=O)(=O)O)cc3c2O)=Nc2ccc(S(=O)(=O)O)cc21`, the Potency entry in assay [1] and in assay [4] was “inactive” each time.

Take `CS(=O)(=O)OCCCNCCCOS(C)(=O)=O`: the Potency entry in assay [1] and in assay [4] was “inactive” in each case.

With `CN[C@@H]1CCc2[nH]c3ccc(C(N)=O)cc3c2C1`, the Potency result in [1] and in assay [4] was “inactive” throughout.

Regarding `CO[C@H]1[C@@H](O)[C@H](N)[C@@H](O[C@H]2O[C@H]([C@H](C)N)CC[C@H]2N)[C@H](O)[C@@H]1N(C)C(=O)CN`, the Potency entry in assay [1] and in assay [4] was “inactive” each time.

For the molecule `O=P(O)(O)OC(CO)CO`, the Potency entry in [1] and in assay [4] was “inactive” in each case.

For the molecule `CCOC(=O)[C@H](CCc1ccccc1)N[C@H]1CCCN2CCC[C@@H](C(=O)O)N2C1=O`, the Potency entry in [1] and in [4] was “inactive” in each case.

As for `CCOc1ccc(N=C(C)Nc2ccc(OCC)cc2)cc1`, the Potency entry in assay [1] and in assay [4] was “inactive” throughout.

Consider `CNC[C@@H]1CC[C@@H](N)[C@@H](O[C@H]2[C@H](O)[C@@H](O[C@H]3OC[C@](C)(O)[C@H](NC)[C@H]3O)[C@H](N)C[C@@H]2N)O1`, for which the Potency entry in [1] and in [4] was “inactive” throughout.

`CN1CC(O)c2cc(N=NC(N)=O)c(O)cc21` (configuration not stated): the Potency result in [1] and in assay [4] was “inactive” throughout.

In the case of `O=C(Cc1cccc(OC(F)(F)F)c1)Nc1ccc(CCCCc2nnc(NC(=O)Cc3ccccn3)s2)nn1`, the Potency entry in assay [1] and in assay [4] was “inactive” each time.

For the molecule `CC#CCC(C)[C@H](O)/C=C/[C@@H]1[C@H]2C/C(=C/CCCC(=O)O)C[C@H]2C[C@H]1O` (some centres not stated), the Potency entry in [1] and in [4] was “inactive” throughout.

With `NC(=O)c1cnc(N[C@@H]2CCCC[C@@H]2N)nc1Nc1cccc(-n2nccn2)c1`, the Potency entry in assay [1] and in assay [4] was “inactive” in each case.

For the molecule `O=S(=O)(O)Oc1ccc(C(c2ccc(OS(=O)(=O)O)cc2)c2ccccn2)cc1`, the Potency result in [1] and in [4] was “inactive” in each case.

For the molecule `CC(C(=O)O)c1ccc(C2CCCCC2)c2ccccc12` (configuration not stated), the Potency entry in assay [1] is “inactive”. Also, the Potency in assay [4] is 15.8 µM (active).

For the molecule `C/C(=C(/CCO)SSCC1CCCO1)N(C=O)Cc1cnc(C)nc1N` (configuration not stated), the Potency result in [1] and in assay [4] was “inactive” in each case.

As for `C[C@@H]1COCCN1c1cc(=O)n2c(n1)N(Cc1cncc(Cl)c1)[C@H](C(F)(F)F)CC2`, the Potency result in assay [1] and in [4] was “inactive” in each case.

Consider `OCC(O)COc1ccc(Cl)cc1` (configuration not stated), for which the Potency entry in assay [1] and in assay [4] was “inactive” throughout.

As for `C=Cc1ccccc1`, the Potency entry in assay [1] and in assay [4] was “inactive” throughout.

As for `CN1CCN(C2=Nc3ccccc3Cc3ccccc32)CC1`, the Potency result in assay [1] and in [4] was “inactive” in each case.
